Activity calls are given as the source filed them. How the source made its calls: active means hit-call score of the fitted dose curve at least 0.9, where 1 is the maximum; inactive means score below 0.9.

Read-out in the assay: Epidermal growth factor receptor (EGFR), EGFR (gene 1956)
Kind of assay: BSK_hDFCGF_EGFR: BioMAP Diversity Plus: hDFCGF Assay for Epidermal growth factor receptor (EGFR) Biomarker Activity (AID 2283057). The following applies: primary human foreskin fibroblasts; actives raise or lower the signal. Here is the method: BSK_hDFCGF is a cell-based, multiplexed-readout assay that uses foreskin fibroblast, a human skin primary cell, with measurements taken at 24 hours after chemical dosing in a 96-well plate.BSK_hDFCGF_EGFR is an assay component measured in the BSK_hDFCGF assay. It measures EGFR antibody related to regulation of gene expression using ELISA technology.Data from the assay component BSK_hDFCGF_EGFR was analyzed into 1 assay endpoint. This assay endpoint, BSK_hDFCGF_EGFR, was analyzed with bidirectional fitting relative to DMSO as the negative control and baseline of activity. Using a type of binding reporter, gain or loss-of-signal activity can be used to understand changes in the signaling as they relate to the gene EGFR. Furthermore, this assay endpoint can be referred to as a primary readout, because this assay has produced multiple assay endpoints where this one serves a signaling function. To generalize the intended target to other relatable targets, this assay endpoint is annotated to the kinase intended target family, where the subfamily is receptor tyrosine kinase.
The levels of cell surface (or secreted, indicated by the prefix "s") biomarker endpoints were measured by ELISA. Overt cytotoxicity to cells in confluent adherent cultures (all systems other than the BT system) was assessed by measuring total protein levels using sulforhodamine B (SRB) staining in parallel cultures at the time of biomarker measurements, indicated as SRB endpoints. For proliferation assays for adherent cell types, individual cell types are cultured at sub-confluence and relative cell numbers quantified by SRB staining at time points optimized for each system (48 h: 3C and CASM3C systems; 72 h: BT and HDF3CGF systems; 96 h: SAg system). SRB was performed by staining cells with 0.1% SRB after fixation with 10% TCA and reading wells at 560 nm.Viability and proliferation of PBMC (T cells) was quantified by Alamar Blue reduction for the SAg and BT systems. For PBMC viability (referred to as PBMC Cytotoxicity within the assay endpoint names), cells were plated (75,000/well in a 96-well plate) and then chemical samples added for 1 h before addition of activators, SEB and TSST-1 (20 ng/mL final concentration each). Cells were incubated for 90 h. Then, Alamar Blue (20 uL/well) (Invitrogen, Cat DAL1100) was added for 6 h, and the plates were read with a fluorescence microplate reader at 546/580 nm (excitation/emission). For PBMC proliferation, cells were plated and activated as above but incubated for only 16 h prior to addition of Alamar Blue. Plates were read after 6 h.
In the case of `Cn1cc[nH]c1=S`, the outcome was inactive.

`OCC(CO)(CO)CO`: the result was inactive. The same measure, in the same setting: for `FC(F)(F)COC(OCC(F)(F)F)OCC(F)(F)F` the value was “inactive”; for `OC[C@H]1O[C@@H]2O[C@H]3[C@H](O)[C@@H](O)[C@@H](O[C@H]4[C@H](O)[C@@H](O)[C@@H](O[C@H]5[C@H](O)[C@@H](O)[C@@H](O[C@H]6[C@H](O)[C@@H](O)[C@@H](O[C@H]7[C@H](O)[C@@H](O)[C@@H](O[C@H]1[C@H](O)[C@H]2O)O[C@@H]7CO)O[C@@H]6CO)O[C@@H]5CO)O[C@@H]4CO)O[C@@H]3CO`, “inactive”; for `O=S(=O)(O)c1ccc(N=Nc2c(O)ccc3cc(S(=O)(=O)O)ccc23)cc1`, “inactive”. Still for that read-out and setting: for `OC[C@H]1O[C@@](CO)(O[C@H]2O[C@H](CO)[C@@H](O)[C@H](O)[C@H]2O)[C@@H](O)[C@@H]1O` the value was “inactive”; for `CC(=O)c1ccccc1`, “inactive”. On the same count and under the same terms, the entry for `NC(=O)N(O)[C@@H]1COc2cc(OCc3ccccc3)ccc21` is “inactive”; for `CCCCCCCCN(C)C` it is “inactive”; for `CNC(C)=O` it is “inactive”. With `CCN(CC)C(=S)SSC(=S)N(CC)CC`, the outcome was inactive.

As to `C=CCc1cc(S(=O)(=O)c2ccc(O)c(CC=C)c2)ccc1O`, the result was inactive. Same read-out and setting: the entry for `c1ccc2ncccc2c1` is “inactive”; for `CCc1ccc(O)c(C(C)(C)C)c1` it is “inactive”; for `Cc1nc(-c2ccccn2)ncc1C(=O)Nn1cc(C)c2cc(F)ccc21` it is “inactive”. Same read-out and setting: the entry for `COS(C)(=O)=O` is “inactive”; for `CCCCCCCC/C=C\CCCCCCCC(=O)OC[C@@H](O)[C@H]1OC[C@H](O)[C@H]1O` it is “inactive”; for `O=C(O)[C@H](O)[C@@H](O)C(=O)O` it is “inactive”. Regarding `Cn1c(=O)c2[nH]cnc2n(C)c1=O`, the result was inactive.

As for `CCCCC(CC)C(=O)OCCOCCOCCOC(=O)C(CC)CCCC` (stereo not given), the outcome was inactive.

With `OCCC(F)(F)C(F)(F)C(F)(F)C(F)(F)F`, the result was inactive. Still for that read-out and setting: for `FC(F)=C(F)C(F)(F)C(F)(F)C(F)(F)C(F)(F)C(F)(F)C(F)(F)F` the value was “inactive”; for `NNC(=O)c1ccncc1`, “inactive”.

Consider `COCc1nnc(-c2ccc[n+]([O-])c2)n1-c1c(Cl)c(Cl)cc2[nH]c(=O)c(=O)[nH]c12`, for which the outcome was inactive.

For the compound `C[C@@H](Oc1ccc(CNC(=O)c2cccnc2Oc2ccc3c(c2)OCO3)c(F)c1)C(=O)O`, the result was inactive. Usually AC50 stands for the concentration giving half of the maximal activity seen. As to `CCOc1ccc2[nH]cc(C(=O)NCc3ccccc3)c(=O)c2n1`, the AC50 was 3.97 µM (active).

Consider `CC1(C)C(=O)N(Cl)C(=O)N1Cl`, for which the outcome was inactive. `CCCCCOC(C)=O`: the result was inactive. Same read-out and setting: for `CCCc1ccccc1` the value was “inactive”; for `O=C(O)c1cccc(C(=O)O)c1`, “inactive”; for `O=C1CN(N=Cc2ccc([N+](=O)[O-])o2)C(=O)N1`, “inactive”. On the same count and under the same terms, the entry for `c1ccc2cc3ccccc3cc2c1` is “inactive”; for `O=C(NO)C1(NS(=O)(=O)c2ccc(Oc3ccc(F)cc3)cc2)CCOCC1` it is “inactive”. Take `CCCCCCCCCCCCCCCCOS(=O)(=O)O`: the AC50 was 2.46 µM (active). On to `FC(F)(F)C(F)(F)C(F)(F)C(F)(F)C(F)(F)C(F)(F)I`, for which the result was inactive.

For the compound `O=S1(=O)CCCO1`, the result was inactive. On the same count and under the same terms, for `CCCCCCCC1CCC(=O)O1` (stereo not given) the value was “inactive”; for `S=P(N1CC1)(N1CC1)N1CC1`, “inactive”. The same measure, in the same setting: the entry for `NC(=O)NN=Cc1ccc([N+](=O)[O-])o1` is “inactive”. On the same count and under the same terms, for `COc1cc2c(c(OC)c1OC)-c1ccc(OC)c(=O)cc1[C@@H](NC(C)=O)CC2` the value was “inactive”.

(Values after PubChem BioAssay (EPA / NIEHS).)
